Screening results as filed in PubChem BioAssay.
FAS TE block = blocks the thioesterase domain of human fatty acid synthase | P49327 | recombinant FAS-TE, OMFH fluorogenic substrate, fluorescence endpoint | AID 602261 | inhibition, % at 15 µM | 0.67% of 360,000 active;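 active = compounds whose normalised, plate-corrected inhibition of enzyme fluorescence in the single-dose primary screen is 50% or more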
PLCb3 inh = blocks human PLC-beta3 enzyme activity. AID 720704. Q01970. 0.18% of 370,000 active. Purified PLC-beta3, fluorogenic substrate, fluorescence. inhibition, % at 12.2 µM; in the data active = inhibition above about 11%
PLCg1 inh = blocks human PLC-gamma1 enzyme activity; inhibition, % at 12.2 µM; 0.84% of 370,000 active; P19174; purified PLC-gamma1, fluorogenic substrate, fluorescence; in the data active = inhibition above about 9.5%
H9c2 protect = myocardial damage modulation in H9c2 cells; H9c2 cardiomyocytes, H2O2 injury protection, ATPLite, 2 h; protection from H2O2 cell death, % at 20 µM; 0.63% of 360,000 active; AID 588492;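 active = compounds giving at least 50% protection of heart cells from peroxide-induced death in the single-dose screen, raw or plate-pattern-corrected value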
Numbers stand for hits; . = inactive; / = not tested or not shown. Shown are actives, neighbours in structure and some others; about 2.2% of the full set was active somewhere.

SMILES	FAS TE block	PLCb3 inh	PLCg1 inh	H9c2 protect
C[C@@H]1ON(C)[C@H]2C[C@H]3c4cc(-c5ccccc5)ccc4CCN3C[C@@H]12	/	.	.	/
CCCN(CC(=O)Nc1ccccc1C)C(=O)Cc1n[nH]c(=O)c2ccccc12	.	.	.	59.7
COCCCNC(=O)c1ccc(Cn2c(=O)c3ccccc3n(Cc3ccc(Br)cc3)c2=O)cc1	/	.	.	/
O=S(=O)(c1ccc(F)cc1)n1c(CN2CCOCC2)nc2ccccc21	/	.	.	/
COc1ccc(/C=C/c2ccc3c(Br)ccc(O)c3n2)cc1	.	.	.	62
Cc1ccc(-c2cc(C#N)c(=O)n(Cc3c(Cl)cccc3Cl)c2)cc1	.	.	.	.
COc1ccc(S(=O)(=O)N2CCCC(C(=O)Nc3ccc(OC)c(OC)c3)C2)cc1 (stereo unspecified)	.	.	.	.
CCC[C@H]1[C@@H](OC(=O)NC2CCC2)CC[C@@]23CCCN2C(=O)CCC[C@@H]13	/	.	.	/
COc1ccc(OC)c(CN2CCN(C(=O)c3cccc4ccccc34)CC2)c1	.	.	12.6	.
O=C(CN1CC(=O)Oc2ccccc21)OCC(=O)c1cccc(Br)c1	.	/	/	59.7
CCCCCCCCCCCCCCCC[n+]1ccc(/C=N/O)cc1	.	.	17.1	.
COc1ccccc1-n1cnc2c(c1=O)c1nc3ccccc3nc1n2-c1ccc(C)cc1	.	.	.	.
CN1CCN(c2ccc([N+](=O)[O-])cc2C(=O)c2ccc(Br)cc2)CC1	.	.	.	.
C=CCn1c(COc2ccccc2)nnc1SCC(=O)N/N=C/c1cc(Cl)ccc1O	.	.	.	86
CC(C)CC(COCc1ccc([N+](=O)[O-])cc1)N1CCN(C(=O)c2ccc(C(F)(F)F)cc2)CCC1=O (stereo unspecified)	57	.	.	.
Cn1cc(C(=O)N/N=C/c2c(O)ccc3ccccc23)ccc1=O	.	.	.	71
O=c1[nH]c2cccc(Cl)c2c2ccccc12	.	.	.	50.7
CN1CCC(N2CCN(C3CN(Cc4cn(Cc5ccc(C(F)(F)F)cc5)nn4)S(=O)(=O)C3)CC2)CC1 (stereo unspecified)	.	.	.	/
COc1cc(/C=C/c2ccc3cccc(O)c3n2)cc(Br)c1OC	.	.	.	80
COC(=O)[C@H]1C[C@@]2(CC=C(C)C)c3ccccc3N(C(=O)OC(C)(C)C)[C@H]2N1C(=O)OC(C)(C)C	/	.	.	/
C/C(=N\Nc1nnc2c3ccccc3n(C)c2n1)c1ccc(C)o1	.	.	.	69.6
C=CCN1[C@@H](Cc2ccccc2)COc2cc(N3CCSCC3)ccc2S1(=O)=O	.	.	.	/
O=C(Nc1ccc([N+](=O)[O-])cn1)c1cc(-c2cccc(Br)c2)nc2ccccc12	.	.	.	.
CC(=O)Nc1cc(-c2ccc(C(=O)N3CCOCC3)cc2)cn2c(-c3ccc(C(C)=O)cc3)cnc12	.	.	.	76
COc1ccc(-n2c(C)cc(/C=C3\SC(=S)NC3=O)c2C)cc1	.	.	.	.
SMILES	FAS TE block	PLCb3 inh	PLCg1 inh	H9c2 protect
Cc1c(Cl)cccc1NC(=O)CNC(=O)Cc1n[nH]c(=O)c2ccccc12	.	.	.	87.9
O=C(CCn1nnc2ccccc21)N1CCN(c2ccc(F)cc2)CC1	/	.	.	/
Cc1cc(Cl)ccc1OCCCC(=O)NNC(=O)c1ccccc1O	.	.	.	55.4
COc1ccc(CNC(=O)C[C@H]2C(=O)N(Cc3ccccc3)C[C@@H]2Cc2ccccc2)cc1	.	.	.	.
CC(=O)c1cccc(-c2cnc3c(NC=O)cc(-c4ccccc4F)cn23)c1	.	.	.	59
O=C(NO)c1ccc(C(=O)N(C2CCCCC2)C2CCCCC2)cc1	.	.	.	81
O=C(CCCN1C(=O)/C(=C/c2cccs2)SC1=S)NNC(=O)c1ccccc1O	.	.	.	60
O=C(Cc1n[nH]c(=O)c2ccccc12)NCc1ccc(Cl)cc1	.	.	.	67.1
O=C(Cc1n[nH]c(=O)c2ccccc12)NCc1ccccn1	.	.	.	54.1
O=C(CC(C(=O)c1ccccc1)c1ccccc1)c1ccccc1 (stereo unspecified)	.	.	.	56
Cc1ccc2sc(NNC(=O)c3cc(=O)c4ccccc4o3)nc2c1C	.	.	.	56
CCC(C)[C@H](NC(=O)N1CCn2c1nc1ccccc12)C(=O)NCCc1ccccc1 (stereo partly specified)	.	.	9.9	.
O=C(OCC(=O)N1CCCCCC1)c1n[nH]c(=O)c2ccccc12	.	.	.	51
C=CCOC(=O)C(CO)NC(=O)CCCC(=O)O (stereo unspecified)	/	.	.	/
Cc1cc(N2CCN(C(=O)OC(C)(C)C)C[C@H]2C)ccc1N1C[C@@H](C)O[C@@H](C)C1	/	.	.	/
